Assay results as given in PubChem BioAssay AID1159580 (chemical genetic matrix, 2015).
Among all 5,500 compounds or so, about 2,000 (36%) were called active. Another 18% or so got no clear call; they are omitted. Cut-off read from the data, not from the text of the source: active = normalized growth mostly below about 0.91 (no sharp cut-off); inconclusive = no clear call, values can overlap the other calls; inactive = mostly above about 0.92. The list shows a part of the results.

Experiment: chemical genetic growth profiling, strain panel (AID 1159580);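 note: tested at 20 µM; growth read once vehicle control cultures reached saturation at 30 °C; 1 = growth at the plate median or of vehicle wells; lower values mean less growth of the strain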
Settings: S. cerevisiae deletion strains, growth OD

Measured: normalized growth

C[N+](C)(CCCCCC[N+](C)(C)CCCN1C(=O)c2cccc3cccc(c23)C1=O)CCCN1C(=O)c2cccc3cccc(c23)C1=O
inactive: locus YAL040C, strain CLN3, active compounds read low 0.984 | locus YCL061C, strain MRC1 (second series), active compounds read low 1 | locus YDR150W, strain NUM1, active compounds read low 1 | locus YDR363W, strain ESC2, active compounds read low 0.986 | locus YER002W, strain NOP16, active compounds read low 1.01 | locus YGR229C, strain SMI1, active compounds read low 1 | locus YMR307W, strain GAS1, active compounds read low 0.981 | locus YNL128W, strain TEP1, active compounds read low 0.995 | locus YNL153C, strain GIM3, active compounds read low 0.955 | locus YNL175C, strain NOP13, active compounds read low 1.01 | locus YNL197C, strain WHI3, active compounds read low 1.01 | locus YNL224C, strain SQS1, active compounds read low 1 | locus YOR083W, strain WHI5 (second series), active compounds read low 1.01 | locus YPL055C, strain LGE1, active compounds read low 0.963 | locus YPL241C, strain CIN2, active compounds read low 0.99
